Among all 47,000 compounds or so, about 2,800 (6%) were called active. What follows is part of a selection rich in actives, with near analogues and random picks from the rest. A number with no mark means an inactive call. Cut-off read from the data, not from the text of the source: active = z-score above about 3 (passing the limit was not always enough); inactive = the rest.
Each compound was assayed against Endoribonuclease Dicer (Homo sapiens) (UniProt Q9UPY3) (assay: Dicer cleavage of pre-miR-21 blockers – biochemical, cat-ELCCA, chemiluminescence, primary screen (AID 1347074;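 note: plate controls were vehicle for no effect and no enzyme for full effect; higher signal means more uncleaved substrate so more Dicer inhibition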)). Details: cat-ELCCA pre-miR-21 Dicer processing, at 25 µM, stronger effect = higher value.
Chain of Endoribonuclease Dicer (Homo sapiens) (Q9UPY3 whole entry, looked up): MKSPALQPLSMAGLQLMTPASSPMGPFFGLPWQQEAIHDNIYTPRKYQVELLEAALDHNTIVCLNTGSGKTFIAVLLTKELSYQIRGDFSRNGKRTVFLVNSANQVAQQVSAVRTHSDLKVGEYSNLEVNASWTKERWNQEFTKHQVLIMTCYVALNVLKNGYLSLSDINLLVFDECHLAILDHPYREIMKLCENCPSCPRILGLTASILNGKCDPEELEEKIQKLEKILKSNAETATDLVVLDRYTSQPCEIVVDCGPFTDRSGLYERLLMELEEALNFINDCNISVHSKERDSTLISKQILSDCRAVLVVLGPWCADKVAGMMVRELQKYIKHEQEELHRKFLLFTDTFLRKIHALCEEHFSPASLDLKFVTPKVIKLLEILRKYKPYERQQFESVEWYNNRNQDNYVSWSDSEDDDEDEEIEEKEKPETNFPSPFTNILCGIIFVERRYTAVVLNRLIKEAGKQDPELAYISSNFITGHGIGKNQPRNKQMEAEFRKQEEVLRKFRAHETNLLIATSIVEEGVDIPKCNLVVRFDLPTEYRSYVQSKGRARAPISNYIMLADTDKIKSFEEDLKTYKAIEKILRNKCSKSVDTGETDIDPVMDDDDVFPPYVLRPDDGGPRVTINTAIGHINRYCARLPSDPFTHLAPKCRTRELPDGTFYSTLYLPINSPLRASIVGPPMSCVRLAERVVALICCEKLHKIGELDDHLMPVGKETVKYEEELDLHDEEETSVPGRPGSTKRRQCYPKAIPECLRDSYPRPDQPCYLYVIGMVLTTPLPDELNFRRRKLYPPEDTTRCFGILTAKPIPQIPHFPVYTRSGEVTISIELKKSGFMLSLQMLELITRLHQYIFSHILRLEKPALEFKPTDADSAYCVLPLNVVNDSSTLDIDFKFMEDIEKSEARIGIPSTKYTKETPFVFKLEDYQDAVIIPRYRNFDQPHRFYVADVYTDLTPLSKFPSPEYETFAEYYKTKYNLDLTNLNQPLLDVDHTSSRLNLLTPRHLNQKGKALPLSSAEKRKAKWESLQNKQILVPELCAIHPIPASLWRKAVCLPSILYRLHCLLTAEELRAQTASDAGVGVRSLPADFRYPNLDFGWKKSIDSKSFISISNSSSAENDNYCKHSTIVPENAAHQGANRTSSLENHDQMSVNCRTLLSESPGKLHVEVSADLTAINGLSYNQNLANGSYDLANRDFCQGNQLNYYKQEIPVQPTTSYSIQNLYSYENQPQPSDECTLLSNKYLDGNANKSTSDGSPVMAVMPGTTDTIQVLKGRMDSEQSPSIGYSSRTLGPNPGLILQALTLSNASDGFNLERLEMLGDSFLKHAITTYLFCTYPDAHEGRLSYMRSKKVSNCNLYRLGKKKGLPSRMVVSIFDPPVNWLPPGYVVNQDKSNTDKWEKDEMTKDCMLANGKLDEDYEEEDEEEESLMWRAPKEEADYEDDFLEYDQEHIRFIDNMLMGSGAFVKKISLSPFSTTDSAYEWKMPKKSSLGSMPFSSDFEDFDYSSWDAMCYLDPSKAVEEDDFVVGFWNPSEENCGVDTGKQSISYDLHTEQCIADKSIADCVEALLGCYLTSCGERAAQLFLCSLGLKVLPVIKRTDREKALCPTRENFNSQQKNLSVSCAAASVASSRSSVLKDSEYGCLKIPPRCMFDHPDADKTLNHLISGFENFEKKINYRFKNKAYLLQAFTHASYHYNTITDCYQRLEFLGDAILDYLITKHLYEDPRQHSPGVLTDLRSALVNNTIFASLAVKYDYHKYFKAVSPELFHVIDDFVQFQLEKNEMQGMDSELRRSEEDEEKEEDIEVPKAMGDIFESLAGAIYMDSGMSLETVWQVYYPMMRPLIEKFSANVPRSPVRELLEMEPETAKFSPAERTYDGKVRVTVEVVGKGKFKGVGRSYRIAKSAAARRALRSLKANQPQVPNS
Work on `c1ccc(CN2CCN(Cc3cn[nH]c3-c3ccccc3)CC2)cc1` yielded a z-score of -2.57.
`CCc1nc(-c2ccc(-c3ccccc3)nc2OC)no1` showed a z-score of 0.85.
`O=C(CN1C(=O)/C(=C/c2ccccc2Cl)N=C1c1ccccc1)c1ccccc1` was tested, and the z-score was 0.22.
`Cc1ccc2nsnc2c1S(=O)(=O)Nc1ccc(Br)cc1` was tested, and the z-score was 5.39 (active).
Work on `Cc1cc(C)c(S(=O)(=O)N2CCc3ccccc3C2)c(C)c1` yielded a z-score of 0.07.
Work on `CC1=C(C(=O)OC2CCCCC2)C(c2cccnc2)C2=C(CCCC2=O)N1` (stereo not drawn) yielded a z-score of -0.48.
For `O=c1[nH]nc(Sc2ncc(Br)cc2[N+](=O)[O-])n1-c1ccc(Cl)cc1`, the z-score was -0.78.
`CCCCCCC#Cc1cncc(-c2nnc(SCC(=O)Nc3ccccc3)n2C)c1` gave a z-score of 0.64.
For `O=C1CC(c2ccc(F)cc2)Cc2nc3nc(C(F)(F)F)nn3cc21` (stereo not drawn), the z-score was -0.42.
`C1=CC2CC1CC2CN1CCN(Cc2c[nH]c3ccccc23)CC1` (stereo not drawn) was tested, and the z-score was 4.79 (active).
`Cc1cc(Br)ccc1Nc1ncnc(N)n1` was tested, and the z-score was 0.67.
With `COc1ccc(CN2CCN(Cc3ccccc3OC)CC2)cc1Br` the z-score was 3.53 (active).
`CCOc1ccc(-c2nc(-c3ccc(C)nc3OC)no2)cc1` was tested, and the z-score was 0.23.
Work on `Brc1cccc(CN2CCN(Cc3cccnc3)CC2)c1` yielded a z-score of 1.06.
With `CCCCC1(C2CC(=O)N(c3ccccc3)C2=O)C(=O)N(c2ccccc2)N(c2ccccc2)C1=O` (stereo not drawn) the z-score was 1.04.
Compound `Cc1onc(-c2c(Cl)cccc2Cl)c1C(=O)NN(C)c1ccc([N+](=O)[O-])cn1` has a z-score of 0.9.
With `COc1ccc(-c2cc(C(F)(F)F)n3ncnc3n2)cc1OC` the z-score was 4.99 (active).
`Cc1cn(C(=O)Nc2ccccc2)nc1-c1cccs1` gave a z-score of 1.17.
For `CCS(=O)(=O)n1nc(-c2ccc(OC)cc2)nc1SC`, the z-score was 3.58 (active).
In the case of `CCOC(=O)c1[nH]c2ccc([N+](=O)[O-])cc2c1CCC(=O)O`, the z-score was 0.9.
`S=c1[nH]nc(CSCc2nc(-c3ccccc3)cs2)n1-c1ccc(Cl)cc1` was tested, and the z-score was -0.05.
For `Nc1c(C(=O)NNC(=S)Nc2ccccc2)cnn1-c1ccccc1`, the z-score was 3.4 (active).
For `CN(C)c1ccc(/C=C2\CCC/C(=C\c3ccc(N(C)C)cc3Cl)C2=O)c(Cl)c1`, the z-score was 3.37 (active).
`C/C(=N\OC(=O)Nc1ccc(Cl)cc1)c1cc(-c2ccccc2)no1` was tested, and the z-score was -0.26.
`CN(C)c1ccc(C(=S)c2ccc(N(C)C)cc2)cc1` gave a z-score of 0.42.
`CCCc1n(CC(O)COc2ccc(C)cc2)c2ccccc2[n+]1C` (stereo not drawn) gave a z-score of -0.91.
`CCOc1cc(C)c(S(=O)(=O)NCc2ccccn2)cc1C` was tested, and the z-score was 0.63.
`CCOc1ccc(/C(O)=C2\C(=O)C(=O)N(c3nccs3)C2c2ccc(F)cc2)cc1` (stereo not drawn) showed a z-score of 0.2.
`Cc1ccc(C(=O)CSc2nnc(-c3ccccc3)n2C)cc1` showed a z-score of 8.7.
In the case of `C(#CCN1CCCCC1)COC(c1ccccc1)c1ccccc1`, the z-score was 4.06 (active).
For `O=C(CS(=O)(=O)c1ccc(C(F)(F)F)cn1)NNC(=O)c1ccccc1`, the z-score was 0.59.
In the case of `COc1ccc(-c2cc3nccc(-c4cc(F)ccc4O)n3n2)cc1`, the z-score was 1.88.
For `Cc1nn2c3c(cnc2c1-c1ccc(F)cc1)C(=O)CC(c1cccc(Cl)c1)C3` (stereo not drawn), the z-score was 0.34.
`N#CC1=C(N)Oc2ccc3ccccc3c2C1c1ccc(F)cc1` (stereo not drawn) showed a z-score of -0.03.
`COc1ccc(Cc2nc(-c3ccc(OC)cc3)no2)cc1` was tested, and the z-score was 0.51.
Work on `CCOC(=O)N1CCc2c(sc3c2C(=O)NC(c2ccccc2F)N3)C1` (stereo not drawn) yielded a z-score of 1.08.
Compound `CC1=N/C(=C/c2ccccc2O)C(=O)O1` has a z-score of 0.13.
With `Cc1cccc(NC(c2ccc3c(c2)OCO3)c2ccc3ccc(C)nc3c2O)n1` (stereo not drawn) the z-score was 1.45.
In the case of `COc1ccc(Cc2nc3c4c5c(sc4ncn3n2)CCCC5)cc1OC`, the z-score was 0.1.
`C=CCNC(=O)CSc1nc2c(c(C(F)(F)F)n1)CCc1ccccc1-2` showed a z-score of 1.7.
For `O=c1c(-c2ccccc2)coc2cc(O)ccc12`, the z-score was 3.37 (active).
In the case of `O=C1OC2(CCCCC2)OC1c1ccccc1` (stereo not drawn), the z-score was 3.75 (active).
Work on `CC(C)(C)c1ccc(C(=O)Nc2cc(C#N)c3sc4ccccc4n3c2=O)cc1` yielded a z-score of -0.68.
`COc1ncnc2sc(C(=O)O)c(C)c12` gave a z-score of 0.21.
With `Cc1ccc(-c2nnc(NCc3ccccc3)c3ccccc23)cc1S(=O)(=O)N1CCOCC1` the z-score was 3.46 (active).
With `CCOC(=O)c1c(NC(=O)c2cc3ccccc3o2)sc(C)c1C` the z-score was 0.8.
In the case of `CCc1ccccc1N1CC23C=CC(O2)C(C(=O)OC(C)C)C3C1=O` (stereo not drawn), the z-score was -0.64.
Work on `COc1ccc(C(=O)COc2cc3c(C(=O)OC(C)C)c(C)oc3cc2Br)cc1` yielded a z-score of 0.17.
`COc1cc2c(cc1OC)C(c1ccccc1)=NC(C)(C)C2` gave a z-score of 0.36.
With `N#Cc1cn(Cc2ccccc2Cl)c(=O)[nH]c1=O` the z-score was 0.24.
`O=C1/C(=C/c2ccc3c(c2)OCO3)CCC/C1=C\c1ccc2c(c1)OCO2` showed a z-score of -1.56.
`c1ccc(NCc2ccc3c(c2)OCO3)nc1` gave a z-score of -1.56.
For `Cc1[nH]cc(Br)c(=O)c1OCC(=O)O`, the z-score was 4.04 (active).
For `CCOc1ccc(NS(=O)(=O)c2ccc(Cl)cc2)cc1`, the z-score was 0.5.
For `Cc1cc(NC(=O)CC(CC(=O)O)c2ccccc2)n(C)n1` (stereo not drawn), the z-score was -1.02.
In the case of `CC(=O)C(Cc1ccc([N+](=O)[O-])cc1)(Cc1c(F)cccc1Cl)C(C)=O`, the z-score was 3.5 (active).
With `CCc1ccc(C2CC(=O)Nc3n[nH]c(-c4ccc(Cl)cc4)c32)cc1` (stereo not drawn) the z-score was 0.45.
For `CCOC(=O)/C(C#N)=C/Nc1ccc(OC)c(C(=O)OC)c1OC`, the z-score was -2.66.
Compound `CC1=CC(C)(C)N(C(=O)NC2CCCCC2)c2ccc(C)cc21` has a z-score of -5.39.
In the case of `Oc1c(C(Nc2ccccn2)c2ccncc2)ccc2cccnc12` (stereo not drawn), the z-score was 1.37.
In the case of `Cc1ccc(S(=O)(=O)Nc2ccc(F)cc2NS(=O)(=O)c2ccc(C)cc2)cc1`, the z-score was 15.1 (active).
With `Cc1ccc(C)c(-c2nc(C)sc2CC(=O)O)c1` the z-score was 0.81.
`COc1cccc(CNCc2ccc3c(c2)OCO3)c1` showed a z-score of 0.54.
`Cc1ccc2c(c1)sc1ncc(NC(=O)c3ccc(C(C)(C)C)cc3)c(=O)n12` showed a z-score of -1.01.
Work on `CCOC(=O)Cc1csc(NC(=O)Nc2ccccc2)n1` yielded a z-score of -0.51.
With `CC1CCN(C(=S)NC2CC3CCC2C3)CC1` (stereo not drawn) the z-score was 2.37.
With `O=C1c2cccnc2C(=O)N1c1ccc(-c2nc3ccccc3o2)cc1` the z-score was 2.88.
For `CC(C)OC(=O)C1C(=O)CC(C)(O)C(C(=O)OC(C)C)C1c1ccc(O)cc1` (stereo not drawn), the z-score was -0.2.
`O=C(c1ccco1)N1CCC2(Cl)CCCCC2C1c1ccccc1` (stereo not drawn) was tested, and the z-score was -2.84.
For `Cn1c(=O)c(C#N)c(O)c2ccccc21`, the z-score was 0.83.
`CCOC(=O)/C(=N\Nc1ccccc1)c1csc(N)n1` gave a z-score of 0.02.
Work on `COc1ccc(/C=C/c2noc(-c3ccccc3O)n2)cc1OC` yielded a z-score of 0.89.
`O=C1CC(c2nc3ccccc3n2Cc2ccc(F)cc2)CN1c1ccccc1` (stereo not drawn) was tested, and the z-score was 5.55 (active).
In the case of `Cc1cc(Br)c(NC(=O)c2ccc(Cl)cc2)c(Br)c1`, the z-score was 4.71 (active).
For `Cc1nc2ccccc2c2c1C(=O)N(c1ccc(C(=O)OCC(=O)c3ccccc3)cc1)C2=O`, the z-score was 0.06.
In the case of `Cc1ccccc1CN1C=C(C(N)=O)C(C(F)(F)F)CC1` (stereo not drawn), the z-score was -0.6.
Compound `CCOC(=O)C(C)Oc1ccc2c(=O)c(-c3ccc(OC)c(OC)c3)c(C(F)(F)F)oc2c1` (stereo not drawn) has a z-score of 0.03.
`O=C1COCC(=O)N1c1ccc(F)cc1F` was tested, and the z-score was 2.81.
`CC(=O)N1CCc2cc(NC(=S)Nc3ccccc3Cl)ccc21` gave a z-score of 0.03.
For `O=C(O)C1C2C=CC(C2)C1C(=O)N1CCN(CCO)CC1` (stereo not drawn), the z-score was 3.56 (active).
Work on `O=[N+]([O-])c1cc(Br)cnc1Sc1n[nH]c(-c2cccs2)n1` yielded a z-score of -0.81.
`COC(=O)c1cc(OC)c(OC)cc1N1C(=O)c2ccccc2C1=O` was tested, and the z-score was 0.34.
`Cc1ccc2oc(-c3cccc(N4C(=O)c5cccnc5C4=O)c3)nc2c1` gave a z-score of -1.
`COc1cccc(OC)c1C(=O)NC(=O)Nc1c(C)cc(Br)cc1C` was tested, and the z-score was -0.89.
For `O=[N+]([O-])c1ccc(CC(O)N2CCN(c3nc4ccc(Cl)cc4s3)CC2)cc1` (stereo not drawn), the z-score was -0.91.
Compound `O=c1c2c(-c3ccc(Cl)cc3)csc2nc2c3ccccc3c(N3CCN(CCO)CC3)nn12` has a z-score of -0.37.
Compound `Cn1c(-c2ccccc2)nc2c(c1=O)C1(CCCCC1)Cc1ccccc1-2` has a z-score of -0.41.
In the case of `CCOC(=O)c1nnn2c1nc(N1CCN(c3ccccc3)CC1)c1ccccc12`, the z-score was 0.67.
Compound `Fc1cccc(-c2nn3c(COc4ccccc4)nnc3s2)c1` has a z-score of 0.92.
For `Cc1nc(-n2cccc2)sc1C(=O)N/N=C/c1ccc(Cl)cc1`, the z-score was 0.46.
`CN(C)/C=C/c1nnnn1-c1ccc(Br)cc1` showed a z-score of 2.13.
Compound `O=C(O)c1cnc(NCc2ccccc2)s1` has a z-score of -1.01.
With `CCOC(=O)C1=C(C)NC2=C(C(=O)c3ccccc32)C1c1ccc(OC(=O)c2ccccc2)cc1` (stereo not drawn) the z-score was -1.18.
`COc1ccc(Nc2nc3ccccc3nc2NS(=O)(=O)c2ccccc2)cc1OC` was tested, and the z-score was 1.78.
With `CCCCc1c(COC)nc(-c2ccc(Cl)cc2)[nH]c1=O` the z-score was 3.16 (active).
`COc1ccc2c(c1)CCc1sc(N)nc1-2` showed a z-score of -2.97.
`c1ccc(Nc2ncnc3sc(-c4ccccc4)cc23)cc1` showed a z-score of 0.51.
For `CC(=O)N1[C@@H](c2ccc(C)cc2)SC(C)(C)[C@@H]1C(=O)O`, the z-score was 4.5 (active).
For `N#Cc1sc(SCc2ccccc2)c2c1CC(c1ccccc1)CC2=O` (stereo not drawn), the z-score was 0.58.
`NC(=O)C1CCN(C(=O)C2CC(c3ccc(Cl)cc3)=NO2)CC1` (stereo not drawn) was tested, and the z-score was -1.13.
`O=C1c2oc3ccccc3c(=O)c2C(c2cccc(O)c2)N1Cc1ccccc1` (stereo not drawn) was tested, and the z-score was 0.58.
`O=C1CC(c2ccccc2)Cc2nc(N3CCN(Cc4ccc5c(c4)OCO5)CC3)ncc21` (stereo not drawn) gave a z-score of -1.59.
For `Fc1ccc(NC2=NCCN=C(Nc3ccc(F)cc3F)SS2)c(F)c1`, the z-score was -0.47.
